{"source": "PubChem BioAssay (Tox21)", "assay": "qHTS assay to identify small molecule phospholipidosis (PLD) inducers (AID 1259344)", "in_short": "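HepG2 cells grown on collagen I take up LipidTOX Red while exposed to compound for 24 h; after fixation they are imaged at 20x and pit metrics are extracted.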", "note": "Inconclusive results are not listed. A call without a number means that no potency is given here. Active and inactive are the calls of the source. Calls follow the shape of the dose curve; as a rule, active = well fitted activation curve with a large enough effect; inconclusive = small, poorly fitted or top-dose-only effect; inactive = flat fitted curve, though single readings scatter."}
{"compound": "C=N[C@@H](C(=O)N[C@@H]1C(=O)N2[C@@H]1SC(C)(C)[C@@H]2C(=O)O)c1ccccc1", "values": [{"measurement": "Potency", "value": "inactive"}]}
{"compound": "CC[C@H]1OC(=O)C[C@@H](O)[C@H](C)[C@@H](O[C@@H]2O[C@H](C)[C@@H](O)[C@H](N(C)C)[C@H]2O)[C@@H](CCN2C[C@H](C)C[C@H](C)C2)C[C@@H](C)C(=O)/C=C/C(C)=C/[C@@H]1CO[C@@H]1O[C@H](C)[C@@H](O)[C@@H](OC)[C@H]1OC", "values": [{"measurement": "Potency", "value": "inactive"}]}
{"compound": "CNCC(=O)N[C@@H](CCCN=C(N)N)C(=O)N[C@H](C(=O)N[C@@H](Cc1ccc(O)cc1)C(=O)N[C@H](C(=O)N[C@@H](Cc1cnc[nH]1)C(=O)N1CCC[C@H]1C(=O)N[C@@H](C)C(=O)O)C(C)C)C(C)C", "values": [{"measurement": "Potency", "value": "inactive"}]}
{"compound": "C[C@@H]1O[C@@H]1P(=O)(O)O", "values": [{"measurement": "Potency", "value": "inactive"}]}
{"compound": "O=C(O)c1cc2cc(Cc3cccnc3)ccc2o1", "values": [{"measurement": "Potency", "value": "inactive"}]}
{"compound": "CN1C(=O)C[C@@H](C(=O)N[C@@H](Cc2cnc[nH]2)C(=O)N2CCC[C@H]2C(N)=O)NC1=O", "values": [{"measurement": "Potency", "value": "inactive"}]}
{"compound": "CN[C@H](CC(C)C)C(=O)N[C@H]1C(=O)N[C@@H](CC(N)=O)C(=O)N[C@H]2C(=O)N[C@H]3C(=O)N[C@H](C(=O)N[C@@H](C(=O)O)c4cc(O)cc(O)c4-c4cc3ccc4O)[C@H](O)c3ccc(c(Cl)c3)Oc3cc2cc(c3O[C@@H]2O[C@H](CO)[C@@H](O)[C@H](O)[C@H]2O[C@H]2C[C@](C)(N)C(O)[C@H](C)O2)Oc2ccc(cc2Cl)[C@H]1O", "note": "(some centres not stated)", "values": [{"measurement": "Potency", "value": "inactive"}]}
{"compound": "CCCCCCCCCCCCCCCCCC(=O)O", "values": [{"measurement": "Potency", "value": "inactive"}]}
{"compound": "C[Se]CC[C@H](N)C(=O)O", "values": [{"measurement": "Potency", "value": "inactive"}]}
{"compound": "CC(C)NCC1CCc2cc(CO)c([N+](=O)[O-])cc2N1", "note": "(configuration not stated)", "values": [{"measurement": "Potency", "value": "inactive"}]}
{"compound": "NC(=O)[C@H]1O[C@@H](O)[C@H](O)[C@@H](O)[C@@H]1O", "values": [{"measurement": "Potency", "value": "inactive"}]}
{"compound": "NCCCC[C@H](NC(=O)[C@@H]1CCCN1C(=O)[C@@H]1CSSC[C@H](N)C(=O)N[C@@H](Cc2ccc(O)cc2)C(=O)N[C@@H](Cc2ccccc2)C(=O)N[C@@H](CCC(N)=O)C(=O)N[C@@H](CC(N)=O)C(=O)N1)C(=O)NCC(N)=O", "values": [{"measurement": "Potency", "value": "inactive"}]}
{"compound": "Cc1cnc(C(=O)O)c[n+]1[O-]", "values": [{"measurement": "Potency", "value": "inactive"}]}
{"compound": "CCC(=O)OC(OP(=O)(CCCCc1ccccc1)CC(=O)N1C[C@H](C2CCCCC2)C[C@H]1C(=O)O)C(C)C", "note": "(some centres not stated)", "values": [{"measurement": "Potency", "value": "inactive"}]}
{"compound": "NC[C@@H]1CC[C@@H](N)[C@@H](O[C@H]2[C@H](O)[C@@H](O[C@H]3O[C@H](CO)[C@@H](O)[C@H](N)[C@H]3O)[C@H](N)C[C@@H]2N)O1", "values": [{"measurement": "Potency", "value": "inactive"}]}
{"compound": "CO/N=C(\\C(=O)N[C@@H]1C(=O)N2C(C(=O)[O-])=C(C[n+]3cccc4c3CCC4)CS[C@H]12)c1csc(N)n1", "values": [{"measurement": "Potency", "value": "inactive"}]}
{"compound": "O=C(O)c1ccccc1[O-].O=C(O)c1ccccc1[O-].[Zn+2]", "values": [{"measurement": "Potency", "value": "inactive"}]}
{"compound": "NCC1CCC(C(=O)O)CC1", "note": "(configuration not stated)", "values": [{"measurement": "Potency", "value": "inactive"}]}
{"compound": "CO/N=C(\\C(=O)N[C@@H]1C(=O)N2C(C(=O)O)=C(CSc3cnns3)CS[C@H]12)c1csc(N)n1", "values": [{"measurement": "Potency", "value": "inactive"}]}
{"compound": "CC(C)(COP(=O)(O)OP(=O)(O)OC[C@H]1O[C@@H](n2cnc3c(N)ncnc32)[C@H](O)[C@@H]1OP(=O)(O)O)C(O)C(=O)NCCC(=O)NCCS", "note": "(some centres not stated)", "values": [{"measurement": "Potency", "value": "inactive"}]}
{"compound": "CCCCN(CCCC)C(=S)[S-].CCCCN(CCCC)C(=S)[S-].[Zn+2]", "values": [{"measurement": "Potency", "value": "inactive"}]}
{"compound": "COc1ccc(/C=C/C(=O)Nc2ccccc2C(=O)O)cc1OC", "values": [{"measurement": "Potency", "value": "inactive"}]}
{"compound": "CCCn1c(=O)[nH]c(=O)c2[nH]cnc21", "values": [{"measurement": "Potency", "value": "inactive"}]}
{"compound": "NS(=O)(=O)c1cc(Cl)c(Cl)c(S(N)(=O)=O)c1", "values": [{"measurement": "Potency", "value": "inactive"}]}
{"compound": "O=C1c2c(O)cccc2[C@H]([C@@H]2O[C@H](CO)[C@@H](O)[C@H](O)[C@H]2O)c2cc(CO)cc(O)c21", "values": [{"measurement": "Potency", "value": "inactive"}]}
{"compound": "COC1=C(OC)C(=O)C(C/C=C(\\C)CC/C=C(\\C)CC/C=C(\\C)CC/C=C(\\C)CC/C=C(\\C)CC/C=C(\\C)CC/C=C(\\C)CC/C=C(\\C)CC/C=C(\\C)CCC=C(C)C)=C(C)C1=O", "values": [{"measurement": "Potency", "value": "inactive"}]}
{"compound": "O=C(O)[C@H]1CN(C/C=C/P(=O)(O)O)CCN1", "values": [{"measurement": "Potency", "value": "inactive"}]}
{"compound": "O=c1[nH]c(=O)n([C@H]2C[C@H](O)[C@@H](CO)O2)cc1/C=C/Br", "values": [{"measurement": "Potency", "value": "inactive"}]}
{"compound": "O=C1CC[C@@H](C(=O)N[C@H]2C[C@@H]2c2ccccc2)N1", "values": [{"measurement": "Potency", "value": "inactive"}]}
{"compound": "O=C1c2ccccc2C(=O)C1c1ccc(F)cc1", "values": [{"measurement": "Potency", "value": "inactive"}]}
{"compound": "C(=C\\c1ccncc1)/c1ccccc1", "values": [{"measurement": "Potency", "value": "inactive"}]}
{"compound": "NC[C@H]1O[C@H](O[C@H]2[C@H](O)[C@@H](O[C@H]3O[C@H](CO)[C@@H](O)[C@H](N)[C@H]3O)[C@H](N)C[C@@H]2N)[C@H](N)C[C@@H]1O", "values": [{"measurement": "Potency", "value": "inactive"}]}
